Drawing on PubChem BioAssay (EPA / NIEHS), this text covers outcome and AC50 for seven compounds.

Active and inactive are the calls of the source. Rule for the calls: active = hit-call score of the fitted dose curve at least 0.9, where 1 is the maximum; inactive = score below 0.9.

The nature of assay [1]: ATG_E_Box_CIS: Attagene CIS-FACTORIAL HepG2 Assay for human Enhancer Box (E-box) (AID 2282936). The note with it: HepG2 E-box cis-reporter transcription, actives raise or lower the signal. In a few lines:
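In this cell-based setup, HepG2 cells bearing transfected promoter-driven reporter units were exposed to chemicals for 24 h; reporter transcripts were amplified, 6-FAM-labelled, cut with HpaI and sized by capillary electrophoresis.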

The nature of assay [2]: ATG_M_61_CIS: Attagene CIS-FACTORIAL HepG2 Assay for M61 Transcription Factor (Internal Marker) (AID 2282937). Conditions: HepG2 Attagene CIS-FACTORIAL M61 internal marker reporter; actives raise or lower the signal. The gist of the method:
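Readout: fluorescent reporter mRNA fragments resolved by capillary electrophoresis after RT-PCR. Transiently transfected human HepG2 cells carried MRTU constructs reporting endogenous TF activity; 24 h chemical exposure; gain or loss of signal fitted relative to DMSO.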

Assay [3] is described as follows: ATG_EGR_CIS: Attagene CIS-FACTORIAL HepG2 Assay for human Early Growth Response 1 (EGR1) (AID 2282938). The note with it: HepG2 Attagene CIS-FACTORIAL EGR reporter mRNA; actives raise or lower the signal. The gist of the method:
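Read-out: fluorescent reporter-mRNA fragments resolved by capillary electrophoresis after RT-PCR, 24 h post-dose in transiently transfected HepG2. Endogenous transcription-factor activity reported via cis-element-regulated reporter units; gain or loss fitted relative to DMSO.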

A short description of assay [4]: ATG_M_19_CIS: Attagene CIS-FACTORIAL HepG2 Assay for M19 Transcription Factor (Internal Marker) (AID 2282939). Conditions: HepG2 Attagene CIS-FACTORIAL M19 internal marker reporter; actives raise or lower the signal. The gist of the method:
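Readout: fluorescent reporter-transcript fragments by capillary electrophoresis after RT-PCR. Human HepG2 liver cells carried transfected MRTU constructs reporting endogenous transcription-factor activity; exposure 24 h. Gain or loss of signal fitted relative to DMSO.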

Assay [5] can be described thus: ATG_ERE_CIS: Attagene CIS-FACTORIAL HepG2 Assay for Estrogen Response Element (ERE) (AID 2282940). Conditions: HepG2 ERE cis-reporter, Attagene RNA transcript; actives raise or lower the signal. The gist of the method:
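Readout: reporter mRNA induction by RT-PCR, FAM-labelled primer extension, HpaI digestion and capillary electrophoresis, 24 h after dosing transfected HepG2 cells. Endogenous transcription factors act on cis-element-regulated reporters. Gain or loss fitted against DMSO.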

Assay [6] in a line: ATG_Ets_CIS: Attagene CIS-FACTORIAL HepG2 Assay for human Erythroblast Transformation Specific (ETS) (AID 2282941). The note with it: HepG2 ETS cis-reporter transcription; AC50: actives raise or lower the signal unless noted; outcome: actives raise or lower the signal unless noted. In a few lines: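 Multiplexed reporter transcript profiling: HepG2, 24 h treatment, total RNA to cDNA, PCR, 6-FAM labelling, HpaI cut, capillary electrophoresis. Gain- or loss-of-signal fitted against DMSO.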

The nature of assay [7]: ATG_FoxO_CIS: Attagene CIS-FACTORIAL HepG2 Assay for human Forkhead box O (FoxO) (AID 2282943). The note with it: HepG2 Attagene cis-reporter, FoxO element, mRNA; actives raise or lower the signal. In a few lines:
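Transfected HepG2 reporter cells exposed to test chemical for 24 h; reporter RNA measured by reverse transcription, PCR and fluorescent capillary electrophoresis; curves fitted for increases and decreases against DMSO.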

Assay [8] is described as follows: ATG_GATA_CIS: Attagene CIS-FACTORIAL HepG2 Assay for human GATA Binding Protein (AID 2282944). Conditions: HepG2 GATA cis-element reporter, Attagene multiplex mRNA; actives raise or lower the signal. The gist of the method: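 Read-out: fluorescent reporter mRNA fragments resolved by capillary electrophoresis after RT-PCR. Human liver HepG2 cells carried transiently transfected cis-regulated reporter constructs; chemicals incubated 24 h; gain or loss of signal fitted relative to DMSO.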

Assay [9] in a line: ATG_GLI_CIS: Attagene CIS-FACTORIAL HepG2 Assay for human Zinc Finger Protein GLI1 (AID 2282945). The note with it: HepG2, Attagene cis-factorial reporter mRNA, GLI element; actives raise or lower the signal. In a few lines: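 Transiently transfected HepG2 cells report endogenous transcription factor activity via cis-element-driven reporter units. After 24 h compound exposure, reporter mRNA was measured by RT-PCR with capillary electrophoresis; bidirectional fitting against DMSO baseline.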

A short description of assay [10]: ATG_M_32_CIS: Attagene CIS-FACTORIAL HepG2 Assay for M32 Transcription Factor (Internal Marker) (AID 2282949).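 Note: background control marker of the multiplexed CIS panel rather than a real target.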 The note with it: HepG2 Attagene cis-factorial M32 reporter, mRNA; actives raise or lower the signal. The gist of the method:
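HepG2 transfectants (cis-regulated reporter transcription units) dosed 24 h. Reporter mRNA by RT-PCR plus CE, analysed as gain or loss relative to DMSO.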

Assay [11] can be described thus: ATG_M_06_CIS: Attagene CIS-FACTORIAL HepG2 Assay for M06 Transcription Factor (Internal Marker) (AID 2282950). The note with it: HepG2 Attagene CIS-FACTORIAL M06 internal marker reporter; actives raise or lower the signal. In a few lines:
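Terse: HepG2, transient MRTU transfection (FuGene 6), 24 h dosing; total RNA, oligo(dT) RT, PCR, FAM label, HpaI cut, capillary electrophoresis; bidirectional fit vs DMSO baseline; background-control endpoint.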

In assay [12] the target is Hypoxia-inducible factor 1-alpha (Homo sapiens) (UniProt Q16665). The experiment in a line: ATG_HIF1a_CIS: Attagene CIS-FACTORIAL HepG2 Assay for human Hypoxia Inducible Factor 1 (HIF1A) (AID 2282951). Conditions: HepG2 Attagene cis-factorial HIF1a reporter transcription; actives raise or lower the signal. In a few lines: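 RT-PCR/capillary electrophoresis fluorescence readout of reporter transcripts from endogenous-TF-driven cis elements in transfected HepG2 cells, 24 h exposure; activity fitted in both directions against DMSO controls.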

The target in assay [13] is Hepatocyte nuclear factor 6 (Homo sapiens) (UniProt Q9UBC0). The experiment in a line: ATG_HNF6_CIS: Attagene CIS-FACTORIAL HepG2 Assay for human Hepatocyte Nuclear Factor 6 (HNF6) (AID 2282952). Conditions: HepG2 Attagene cis-factorial HNF6 reporter transcription; actives raise or lower the signal. The gist of the method:
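Twenty-four-hour chemical treatment of reporter-transfected HepG2 cells precedes RNA isolation, DNase-treated reverse transcription and PCR of reporter sequences. Labelled fragments are sized by capillary electrophoresis and fitted bidirectionally versus DMSO.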

Assay [14] addresses Heat shock factor protein 1 (Homo sapiens) (UniProt Q00613). The experiment in a line: ATG_HSE_CIS: Attagene CIS-FACTORIAL HepG2 Assay for human Heat Shock Transcription Factor 1 (HSE) (AID 2282953). The note with it: HepG2 HSE cis-reporter, Attagene RNA transcription; actives raise or lower the signal. In a few lines:
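Read-out: fluorescence of reporter-specific RT-PCR fragments separated by capillary electrophoresis. HepG2 carrying transfected cis-element reporter units; 24 h dosing; activity fitted in both directions relative to DMSO baseline.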

A short description of assay [15]: ATG_MRE_CIS: Attagene CIS-FACTORIAL HepG2 Assay for human Metal Responsive Element (MRE) (AID 2282954). The note with it: HepG2 MRE cis-reporter transcription, Attagene multiplex; actives raise or lower the signal. The gist of the method: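 Measured here is mRNA induction from an MRE cis-element reporter in HepG2 after 24 h, quantified by fluorescence of labelled RT-PCR products on capillary electrophoresis; gain- and loss-of-signal fits use DMSO as baseline.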

In assay [16] the target is Hepatocyte nuclear factor 3-beta (Homo sapiens) (UniProt Q9Y261). The experiment in a line: ATG_FoxA2_CIS: Attagene CIS-FACTORIAL HepG2 Assay for human Forkhead box A2 (FOXA2) (AID 2282942). Conditions: HepG2 cis-reporter transcription factor activity, 24 h; actives raise or lower the signal. In a few lines: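 Readout: fluorescent reporter transcripts resolved by capillary electrophoresis after RT-PCR. Transiently transfected HepG2, 24 h compound exposure, endogenous TF activity at cis promoter elements. Gain or loss of signal fitted relative to DMSO.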

Assay [17] deals with Bile acid receptor (Homo sapiens) (UniProt Q96RI1). Put plainly: ATG_IR1_CIS: Attagene CIS-FACTORIAL HepG2 Assay for human Nuclear Receptor Subfamily 1 Group H Member 4 (NR1H4), IR1 submotif (AID 2282946). Conditions: IR1 reporter transcription, actives raise or lower the signal. In a few lines:
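Fluorescence of capillary-separated, HpaI-digested RT-PCR reporter products gave IR1-element mRNA induction in HepG2 cells 24 h after dosing. Endogenous transcription factors drove the cis-regulated reporters; activity was fitted bidirectionally against DMSO.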

Assay [18] in a line: ATG_GRE_CIS: Attagene CIS-FACTORIAL HepG2 Assay for human Glucocorticoid Response Elements (GRE) (AID 2282947). Conditions: HepG2 GRE cis-reporter, Attagene multiplex mRNA; AC50: actives raise or lower the signal unless noted; outcome: actives raise or lower the signal unless noted. In a few lines:
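Fluorescence intensity of reporter-specific cDNA fragments, separated by capillary electrophoresis, provides the signal. Constructs carry cis-regulating promoters in transiently transfected HepG2 liver cells; 24 h incubation; fitting is bidirectional against DMSO.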

Assay [19] can be described thus: ATG_ISRE_CIS: Attagene CIS-FACTORIAL HepG2 Assay for human Interferon Regulatory Factor 1 (IRF1) binding to an Interferon-Stimulated Response Element (ISRE) (AID 2282948). Conditions: HepG2 ISRE cis-reporter (Attagene), mRNA transcription readout; actives raise or lower the signal. The gist of the method:
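Signal reflects induction or loss of ISRE-linked reporter mRNA in transiently transfected HepG2 cells after a 24 h treatment, detected by fluorescent RT-PCR fragments on capillary electrophoresis and normalised to DMSO.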

The nature of assay [20]: ATG_PBREM_CIS: Attagene CIS-FACTORIAL HepG2 Assay for human Phenobarbital-responsive Enhancer Module (PBREM) (AID 2282955). The note with it: HepG2 PBREM cis-reporter, Attagene multiplexed transcription; actives raise or lower the signal. The gist of the method:
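Reporter mRNA read by RT-PCR, 6-FAM primer extension, HpaI digestion and capillary electrophoresis. Transfected HepG2 cells, 24 h compound exposure. Gain or loss of signal fitted bidirectionally relative to DMSO baseline.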

Heat shock factor protein 1 (Homo sapiens), sequence (Q00613 whole entry, looked up, the tested form may be a part): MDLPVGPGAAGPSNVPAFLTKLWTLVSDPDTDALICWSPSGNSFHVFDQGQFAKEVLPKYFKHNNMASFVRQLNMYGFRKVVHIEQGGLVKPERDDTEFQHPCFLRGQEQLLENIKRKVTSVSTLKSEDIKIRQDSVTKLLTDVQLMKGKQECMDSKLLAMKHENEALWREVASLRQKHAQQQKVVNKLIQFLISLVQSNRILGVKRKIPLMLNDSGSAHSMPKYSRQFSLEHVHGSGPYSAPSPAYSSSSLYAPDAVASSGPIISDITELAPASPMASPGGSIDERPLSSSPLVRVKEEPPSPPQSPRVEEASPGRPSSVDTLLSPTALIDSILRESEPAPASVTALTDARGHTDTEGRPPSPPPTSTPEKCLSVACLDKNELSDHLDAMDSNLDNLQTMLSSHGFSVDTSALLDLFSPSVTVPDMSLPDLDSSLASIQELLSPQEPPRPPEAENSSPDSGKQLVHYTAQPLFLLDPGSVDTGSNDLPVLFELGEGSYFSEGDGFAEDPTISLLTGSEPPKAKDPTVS
Hepatocyte nuclear factor 3-beta (Homo sapiens), sequence (Q9Y261 whole entry, looked up): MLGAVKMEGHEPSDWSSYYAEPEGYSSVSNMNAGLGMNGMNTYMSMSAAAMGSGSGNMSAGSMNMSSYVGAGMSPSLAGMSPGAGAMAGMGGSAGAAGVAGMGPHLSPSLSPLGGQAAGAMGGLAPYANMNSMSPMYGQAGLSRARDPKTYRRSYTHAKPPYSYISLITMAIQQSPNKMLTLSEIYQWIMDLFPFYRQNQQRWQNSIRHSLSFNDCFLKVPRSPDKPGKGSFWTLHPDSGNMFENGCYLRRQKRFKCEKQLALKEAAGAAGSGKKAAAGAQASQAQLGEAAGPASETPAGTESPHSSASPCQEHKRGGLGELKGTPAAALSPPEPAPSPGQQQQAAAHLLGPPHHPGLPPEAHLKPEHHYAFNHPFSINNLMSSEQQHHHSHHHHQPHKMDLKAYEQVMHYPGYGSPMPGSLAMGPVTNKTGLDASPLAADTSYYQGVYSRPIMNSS
Hepatocyte nuclear factor 6 (Homo sapiens), sequence (Q9UBC0 whole entry, looked up, the tested form may be a part): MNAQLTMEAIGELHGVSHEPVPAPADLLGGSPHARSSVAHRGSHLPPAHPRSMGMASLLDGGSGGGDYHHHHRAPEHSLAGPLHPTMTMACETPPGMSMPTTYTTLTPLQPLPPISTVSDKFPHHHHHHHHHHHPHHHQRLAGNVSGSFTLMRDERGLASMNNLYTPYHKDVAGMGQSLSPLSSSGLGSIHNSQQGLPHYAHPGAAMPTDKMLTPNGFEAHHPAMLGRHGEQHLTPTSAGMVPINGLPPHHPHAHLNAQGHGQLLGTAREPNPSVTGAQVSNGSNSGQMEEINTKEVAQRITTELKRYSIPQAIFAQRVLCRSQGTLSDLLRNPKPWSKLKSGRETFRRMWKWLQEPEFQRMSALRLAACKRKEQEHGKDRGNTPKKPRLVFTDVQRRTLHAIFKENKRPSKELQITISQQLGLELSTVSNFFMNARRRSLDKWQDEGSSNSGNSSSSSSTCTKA
Bile acid receptor (Homo sapiens), sequence (Q96RI1 whole entry, looked up): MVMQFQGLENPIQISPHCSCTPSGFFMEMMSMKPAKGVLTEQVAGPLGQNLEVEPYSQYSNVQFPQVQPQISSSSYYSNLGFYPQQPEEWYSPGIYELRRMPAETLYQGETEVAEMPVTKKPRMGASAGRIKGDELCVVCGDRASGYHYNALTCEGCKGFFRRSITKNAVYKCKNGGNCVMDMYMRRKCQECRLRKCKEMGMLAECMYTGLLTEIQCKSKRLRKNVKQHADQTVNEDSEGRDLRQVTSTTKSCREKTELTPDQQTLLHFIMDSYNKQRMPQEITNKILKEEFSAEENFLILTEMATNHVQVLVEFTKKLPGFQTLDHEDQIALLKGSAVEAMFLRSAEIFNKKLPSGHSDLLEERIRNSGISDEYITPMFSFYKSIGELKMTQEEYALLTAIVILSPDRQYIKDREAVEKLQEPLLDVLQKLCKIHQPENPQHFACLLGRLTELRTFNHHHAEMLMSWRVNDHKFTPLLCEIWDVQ
Hypoxia-inducible factor 1-alpha (Homo sapiens), sequence (Q16665 whole entry, looked up): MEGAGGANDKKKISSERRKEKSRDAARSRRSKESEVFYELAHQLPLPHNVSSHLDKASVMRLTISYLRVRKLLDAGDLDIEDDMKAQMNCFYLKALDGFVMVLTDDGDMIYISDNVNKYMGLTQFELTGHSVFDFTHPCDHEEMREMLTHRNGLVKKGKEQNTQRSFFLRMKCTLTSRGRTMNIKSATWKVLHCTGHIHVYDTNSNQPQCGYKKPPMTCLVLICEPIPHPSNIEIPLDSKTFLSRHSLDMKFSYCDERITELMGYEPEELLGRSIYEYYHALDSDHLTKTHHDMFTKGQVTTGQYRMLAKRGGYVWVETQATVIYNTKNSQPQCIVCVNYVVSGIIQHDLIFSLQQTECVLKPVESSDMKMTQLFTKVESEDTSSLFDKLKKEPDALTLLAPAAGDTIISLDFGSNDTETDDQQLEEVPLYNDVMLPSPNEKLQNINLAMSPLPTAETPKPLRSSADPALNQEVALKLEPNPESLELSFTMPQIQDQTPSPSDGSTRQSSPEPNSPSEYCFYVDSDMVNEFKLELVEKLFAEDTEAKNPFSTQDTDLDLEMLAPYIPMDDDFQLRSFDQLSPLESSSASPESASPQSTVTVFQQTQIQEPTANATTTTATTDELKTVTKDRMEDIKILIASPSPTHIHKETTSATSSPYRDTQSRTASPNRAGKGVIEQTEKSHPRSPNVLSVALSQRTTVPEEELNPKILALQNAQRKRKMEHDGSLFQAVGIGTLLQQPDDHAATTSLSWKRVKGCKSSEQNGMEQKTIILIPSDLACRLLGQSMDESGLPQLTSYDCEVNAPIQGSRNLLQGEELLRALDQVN

Turning to `NCCN`, the result in assay [1], in [2], in assay [3], in assay [4], in assay [5] and in assay [6] was inactive. Further, the compound was called inactive in assay [7], in [8], in [9], in [10], in assay [11] and in assay [12]. In addition, the result in assay [13], in assay [14] and in [15] was inactive.

Turning to `C=CC(=C)CC/C=C(\C)CCC=C(C)C`, the outcome in assay [1], in [2], in assay [3], in [4], in [6] and in [16] was inactive. In addition, the outcome in assay [7], in assay [8], in assay [9], in assay [17], in assay [18] and in assay [19] was inactive. In addition, the result in [10], in assay [11], in assay [12], in assay [13], in [14] and in [20] was inactive.

As for `c1cc2cccc3c4cccc5cccc(c(c1)c23)c54`, the result in assay [1], in [2], in assay [3], in [4], in assay [5] and in assay [6] was inactive. Moreover, the call in assay [16], in [7], in assay [8], in assay [17], in assay [18] and in [10] was inactive. Further, the compound was called inactive in [11], in assay [12], in [13], in [14] and in assay [20].

Turning to `CCC1CO1` (stereo not drawn), the outcome in assay [1], in assay [2], in [3], in assay [4], in assay [6] and in assay [16] was inactive. The call in [7], in assay [8], in assay [9], in [17], in [18] and in assay [19] was inactive. Moreover, the call in [10], in assay [11], in assay [12], in assay [13], in assay [14] and in [15] was inactive.

Take `Oc1cc2ccccc2cc1O`: the result in [1], in assay [2], in assay [3], in assay [4], in [6] and in assay [7] was inactive. For the same compound, the outcome in assay [8], in assay [9], in assay [17], in assay [18], in assay [10] and in assay [11] was inactive. The compound was called inactive in [12], in assay [13], in assay [14] and in [20]. Further, the AC50 in assay [5] was 100 µM (active).

For `C[N+](C)(CCCNS(=O)(=O)CCC(F)(F)C(F)(F)C(F)(F)C(F)(F)C(F)(F)C(F)(F)F)CC(=O)[O-]`, the outcome in assay [1], in assay [2], in [3], in assay [4], in assay [6] and in [16] was inactive. Moreover, the result in assay [7], in assay [8], in [9], in assay [17], in assay [18] and in assay [19] was inactive. Moreover, the outcome in assay [10], in [11], in [12], in assay [13], in [14] and in assay [15] was inactive. The result in [20] was inactive.

Turning to `COc1ccc(C#N)cc1`, the outcome in assay [1], in [2], in assay [3], in assay [4], in assay [5] and in [6] was inactive. Moreover, the compound was classed as inactive in [7], in assay [8], in assay [9], in assay [17], in assay [18] and in [19]. For the same compound, the result in [10], in assay [11], in [12], in [13], in assay [14] and in assay [15] was inactive. In addition, in assay [20], the result was inactive.
